In paper PMC7862700, “An all-to-all approach to the identification of sequence-specific readers for epigenetic DNA modifications on cytosine”:

Experiments:
Assay in all cases: DAPPL (digital affinity profiling via proximity ligation, sequencing); 10 mM Tris-HCl pH 7.5, 50 mM NaCl, 1 mM DTT, 4% glycerol, room temperature, 30 min; GST-TFs on glutathione beads, 16-mer random dsDNA library, 0.1% formaldehyde crosslink after washing; high values mean tight binding
FEV = biological target: T1, FEV (Homo sapiens, UniProt Q99581 1-238); details: protein: recombinant; tags: N-terminal GST; dsDNA, one strand shown
T1 sequence: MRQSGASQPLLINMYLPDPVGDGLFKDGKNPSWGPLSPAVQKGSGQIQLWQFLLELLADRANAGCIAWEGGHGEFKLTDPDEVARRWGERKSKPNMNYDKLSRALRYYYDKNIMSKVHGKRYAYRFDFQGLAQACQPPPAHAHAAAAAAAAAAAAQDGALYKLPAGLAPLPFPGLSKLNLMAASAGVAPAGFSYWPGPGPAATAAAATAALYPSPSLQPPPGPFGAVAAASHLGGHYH
Outline: (§1)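 In yeast, human transcription factors were expressed with a GST fusion, then pulled down on glutathione beads and given DNA barcodes. Pooled with a tag-only sample, they were exposed to 200 nmole of a 16-mer random double-stranded DNA library (Tris/NaCl/DTT/glycerol buffer, room temperature, 30 min), washed, crosslinked with 0.1% formaldehyde, proximity-ligated using BsaI/T4 ligase for 1 h at 37 °C, PCR-amplified and read on an Illumina NextSeq500. Each hexamer's frequency of reads for a factor, divided by the matching frequency for the tag-only sample, gives the binding signal.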

ETV5 = ETV5 (Homo sapiens, UniProt P41161 1-510); details: protein: recombinant; tags: N-terminal GST; dsDNA, one strand shown
Outline: as §1

HSF1 = HSF1 (Homo sapiens, UniProt Q00613 1-529); details: protein: recombinant; tags: N-terminal GST; chain copies: 3; dsDNA, one strand shown
Outline: as §1

SPIC = biological target: T2, SPIC (Homo sapiens, UniProt Q8N5J4 1-248); details: protein: recombinant; tags: N-terminal GST; dsDNA, one strand shown
T2 sequence: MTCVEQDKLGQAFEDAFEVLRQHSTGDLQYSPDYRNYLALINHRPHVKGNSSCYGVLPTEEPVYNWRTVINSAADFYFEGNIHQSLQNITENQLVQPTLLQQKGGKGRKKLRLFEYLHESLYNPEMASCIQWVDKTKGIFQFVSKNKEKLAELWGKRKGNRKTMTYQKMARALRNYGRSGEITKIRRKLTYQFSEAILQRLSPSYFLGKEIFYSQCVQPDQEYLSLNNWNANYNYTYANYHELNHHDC
Outline: as §1

ELF4 = ELF4 (Homo sapiens, UniProt Q99607 1-663); details: protein: recombinant; tags: N-terminal GST; dsDNA, one strand shown
Outline: as §1

ELK4 = biological target: T3, ELK4 (Homo sapiens, UniProt P28324-2 1-405); details: protein: recombinant; tags: N-terminal GST; dsDNA, one strand shown
T3 sequence: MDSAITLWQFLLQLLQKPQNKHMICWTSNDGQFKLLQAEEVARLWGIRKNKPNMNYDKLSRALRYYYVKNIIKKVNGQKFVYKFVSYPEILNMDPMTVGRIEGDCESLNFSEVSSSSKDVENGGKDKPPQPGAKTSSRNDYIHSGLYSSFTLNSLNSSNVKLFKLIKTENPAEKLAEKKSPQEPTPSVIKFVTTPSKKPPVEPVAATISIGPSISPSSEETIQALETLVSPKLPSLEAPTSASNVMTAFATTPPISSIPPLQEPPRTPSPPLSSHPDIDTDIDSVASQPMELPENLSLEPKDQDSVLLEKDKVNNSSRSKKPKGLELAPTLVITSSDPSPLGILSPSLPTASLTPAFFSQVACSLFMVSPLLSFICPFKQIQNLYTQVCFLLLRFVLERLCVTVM
Outline: as §1

ETV2 = biological target: T4, ETV2 (Homo sapiens, UniProt O00321 1-342); details: protein: recombinant; tags: N-terminal GST; dsDNA, one strand shown
T4 sequence: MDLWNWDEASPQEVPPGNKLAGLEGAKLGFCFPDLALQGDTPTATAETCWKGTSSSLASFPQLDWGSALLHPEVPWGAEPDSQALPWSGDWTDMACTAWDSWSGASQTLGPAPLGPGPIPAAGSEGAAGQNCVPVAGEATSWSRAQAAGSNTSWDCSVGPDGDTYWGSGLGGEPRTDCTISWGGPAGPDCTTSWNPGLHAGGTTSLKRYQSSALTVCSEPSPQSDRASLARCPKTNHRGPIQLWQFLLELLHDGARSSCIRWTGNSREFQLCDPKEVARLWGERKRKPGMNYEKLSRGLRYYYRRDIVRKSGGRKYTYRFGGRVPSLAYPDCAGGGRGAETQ
Outline: as §1

ELF3 = biological target: T5, ELF3 (Homo sapiens, UniProt P78545 1-371); details: protein: recombinant; tags: N-terminal GST; dsDNA, one strand shown
T5 sequence: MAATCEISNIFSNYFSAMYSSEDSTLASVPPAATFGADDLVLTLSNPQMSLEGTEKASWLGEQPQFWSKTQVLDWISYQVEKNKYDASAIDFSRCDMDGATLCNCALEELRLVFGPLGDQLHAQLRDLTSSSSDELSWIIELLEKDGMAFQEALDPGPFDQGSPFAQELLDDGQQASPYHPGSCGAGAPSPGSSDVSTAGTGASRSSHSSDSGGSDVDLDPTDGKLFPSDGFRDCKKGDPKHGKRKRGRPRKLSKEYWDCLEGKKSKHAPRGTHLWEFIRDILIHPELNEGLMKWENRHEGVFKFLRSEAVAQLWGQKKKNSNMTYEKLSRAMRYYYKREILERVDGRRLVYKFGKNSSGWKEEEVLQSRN
Outline: as §1

CRX = CRX (Homo sapiens, UniProt O43186 1-299); details: protein: recombinant; tags: N-terminal GST; dsDNA, one strand shown
Outline: as §1

ETV1 = ETV1 (Homo sapiens, UniProt P50549 1-477); details: protein: recombinant; tags: N-terminal GST; dsDNA, one strand shown
Outline: as §1

ERF = biological target: T6, ERF (Homo sapiens, UniProt P50548 1-548); details: protein: recombinant; tags: N-terminal GST; dsDNA, one strand shown
T6 sequence: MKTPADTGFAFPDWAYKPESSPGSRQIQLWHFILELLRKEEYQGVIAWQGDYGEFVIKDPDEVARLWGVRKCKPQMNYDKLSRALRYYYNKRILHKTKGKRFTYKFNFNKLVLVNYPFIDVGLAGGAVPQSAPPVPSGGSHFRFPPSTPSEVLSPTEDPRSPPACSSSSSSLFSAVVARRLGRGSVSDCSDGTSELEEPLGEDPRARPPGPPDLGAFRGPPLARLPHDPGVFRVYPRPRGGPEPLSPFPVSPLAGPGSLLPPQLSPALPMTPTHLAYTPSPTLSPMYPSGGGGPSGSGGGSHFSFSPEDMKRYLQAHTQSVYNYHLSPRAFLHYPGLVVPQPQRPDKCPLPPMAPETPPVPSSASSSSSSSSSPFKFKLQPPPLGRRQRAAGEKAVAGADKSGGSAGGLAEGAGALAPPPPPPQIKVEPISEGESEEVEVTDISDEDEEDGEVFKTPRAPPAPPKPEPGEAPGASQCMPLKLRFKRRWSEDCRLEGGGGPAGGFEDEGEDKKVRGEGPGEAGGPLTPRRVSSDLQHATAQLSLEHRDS
Outline: as §1

ETV3L = biological target: T7, ETV3L (Homo sapiens, UniProt Q6ZN32 1-361); details: protein: recombinant; tags: N-terminal GST; dsDNA, one strand shown
T7 sequence: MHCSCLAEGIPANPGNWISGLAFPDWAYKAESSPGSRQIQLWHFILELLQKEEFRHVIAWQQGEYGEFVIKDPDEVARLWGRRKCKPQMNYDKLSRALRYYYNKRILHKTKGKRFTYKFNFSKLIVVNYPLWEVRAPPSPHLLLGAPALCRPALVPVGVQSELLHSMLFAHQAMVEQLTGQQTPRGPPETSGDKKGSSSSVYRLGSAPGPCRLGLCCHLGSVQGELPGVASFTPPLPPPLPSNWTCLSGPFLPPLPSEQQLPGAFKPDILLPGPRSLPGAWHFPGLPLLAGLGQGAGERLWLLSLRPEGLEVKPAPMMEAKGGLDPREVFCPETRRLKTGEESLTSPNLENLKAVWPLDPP
Outline: as §1

ETS2 = biological target: T8, ETS2 (Homo sapiens, UniProt P15036 1-469); details: protein: recombinant; tags: N-terminal GST; dsDNA, one strand shown
T8 sequence: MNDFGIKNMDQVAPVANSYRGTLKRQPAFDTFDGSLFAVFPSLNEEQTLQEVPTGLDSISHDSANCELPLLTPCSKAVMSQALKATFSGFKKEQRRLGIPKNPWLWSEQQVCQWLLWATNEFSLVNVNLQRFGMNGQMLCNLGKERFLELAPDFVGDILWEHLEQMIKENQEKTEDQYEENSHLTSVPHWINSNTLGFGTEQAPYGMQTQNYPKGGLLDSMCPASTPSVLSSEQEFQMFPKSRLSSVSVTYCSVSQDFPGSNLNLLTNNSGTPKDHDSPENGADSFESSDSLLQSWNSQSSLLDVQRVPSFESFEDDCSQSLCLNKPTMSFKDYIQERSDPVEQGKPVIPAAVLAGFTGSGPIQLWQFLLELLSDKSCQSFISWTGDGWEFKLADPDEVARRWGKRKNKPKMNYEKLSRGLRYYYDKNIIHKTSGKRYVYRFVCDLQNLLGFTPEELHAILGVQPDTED
Outline: as §1

SPDEF = biological target: T9, SPDEF (Homo sapiens, UniProt O95238 1-335); details: protein: recombinant; tags: N-terminal GST; dsDNA, one strand shown
T9 sequence: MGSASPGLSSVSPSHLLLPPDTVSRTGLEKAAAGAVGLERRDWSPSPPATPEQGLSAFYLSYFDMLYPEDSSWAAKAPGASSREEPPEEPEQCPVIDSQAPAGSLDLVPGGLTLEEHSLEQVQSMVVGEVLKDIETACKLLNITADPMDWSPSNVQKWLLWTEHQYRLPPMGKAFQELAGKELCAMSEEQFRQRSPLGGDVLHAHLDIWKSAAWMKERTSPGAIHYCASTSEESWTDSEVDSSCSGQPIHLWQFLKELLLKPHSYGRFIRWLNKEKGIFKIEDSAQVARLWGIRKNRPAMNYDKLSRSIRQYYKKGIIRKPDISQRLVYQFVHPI
Outline: as §1

ETV7 = biological target: T10, ETV7 (Homo sapiens, UniProt Q9Y603 1-341); details: protein: recombinant; tags: N-terminal GST; dsDNA, one strand shown
T10 sequence: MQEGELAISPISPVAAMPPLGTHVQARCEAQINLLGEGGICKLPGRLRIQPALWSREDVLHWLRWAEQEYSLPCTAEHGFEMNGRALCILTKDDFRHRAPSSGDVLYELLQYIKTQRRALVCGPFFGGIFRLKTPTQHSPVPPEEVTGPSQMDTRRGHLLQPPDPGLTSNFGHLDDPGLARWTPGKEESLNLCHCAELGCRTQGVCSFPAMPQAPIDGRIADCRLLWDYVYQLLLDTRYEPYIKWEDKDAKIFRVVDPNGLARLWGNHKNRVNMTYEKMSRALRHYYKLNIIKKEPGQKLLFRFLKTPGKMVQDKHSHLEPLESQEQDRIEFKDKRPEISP
Outline: as §1

ELF5 = biological target: T11, ELF5 (Homo sapiens, UniProt Q9UKW6-2 1-255); details: protein: recombinant; tags: N-terminal GST; dsDNA, one strand shown
T11 sequence: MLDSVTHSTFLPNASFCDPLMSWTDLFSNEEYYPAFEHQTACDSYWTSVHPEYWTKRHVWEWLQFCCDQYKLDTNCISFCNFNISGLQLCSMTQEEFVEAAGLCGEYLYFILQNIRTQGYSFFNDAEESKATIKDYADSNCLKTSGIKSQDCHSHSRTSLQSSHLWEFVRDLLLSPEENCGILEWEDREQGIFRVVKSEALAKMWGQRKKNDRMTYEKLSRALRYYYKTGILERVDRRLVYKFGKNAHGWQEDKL
Outline: as §1

ETV3 = biological target: T12, ETV3 (Homo sapiens, UniProt P41162-2 1-143); details: protein: recombinant; tags: N-terminal GST; dsDNA, one strand shown
T12 sequence: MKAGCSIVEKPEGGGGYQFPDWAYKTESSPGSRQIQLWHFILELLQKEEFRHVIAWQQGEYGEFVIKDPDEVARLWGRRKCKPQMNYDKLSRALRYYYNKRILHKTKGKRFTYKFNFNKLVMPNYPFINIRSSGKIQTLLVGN
Outline: as §1

ETV6 = ETV6 (Homo sapiens, UniProt P41212 1-452); details: protein: recombinant; tags: N-terminal GST; dsDNA, one strand shown
Outline: as §1

Sequence of CRX (O43186 whole entry): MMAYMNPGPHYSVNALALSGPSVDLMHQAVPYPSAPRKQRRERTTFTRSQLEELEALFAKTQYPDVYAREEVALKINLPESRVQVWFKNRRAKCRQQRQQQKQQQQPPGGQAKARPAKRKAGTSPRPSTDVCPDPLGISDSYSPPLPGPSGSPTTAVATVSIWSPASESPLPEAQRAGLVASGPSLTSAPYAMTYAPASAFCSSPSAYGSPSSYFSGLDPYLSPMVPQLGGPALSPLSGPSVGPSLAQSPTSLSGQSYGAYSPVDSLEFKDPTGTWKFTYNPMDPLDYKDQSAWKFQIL
Sequence of ETV1 (P50549 whole entry): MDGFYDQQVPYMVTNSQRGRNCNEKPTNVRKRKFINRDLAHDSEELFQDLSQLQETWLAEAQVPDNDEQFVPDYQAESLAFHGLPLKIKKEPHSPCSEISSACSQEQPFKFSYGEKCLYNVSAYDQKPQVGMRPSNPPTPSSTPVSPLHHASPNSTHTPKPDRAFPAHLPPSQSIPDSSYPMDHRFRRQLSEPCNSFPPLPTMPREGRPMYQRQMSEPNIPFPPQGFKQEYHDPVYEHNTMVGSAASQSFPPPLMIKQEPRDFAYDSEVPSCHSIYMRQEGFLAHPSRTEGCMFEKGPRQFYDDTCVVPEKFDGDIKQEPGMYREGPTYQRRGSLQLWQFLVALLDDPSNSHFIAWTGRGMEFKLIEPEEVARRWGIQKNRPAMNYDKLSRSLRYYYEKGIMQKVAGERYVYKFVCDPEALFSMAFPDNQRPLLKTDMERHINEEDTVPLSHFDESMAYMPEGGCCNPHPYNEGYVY
Sequence of ETV5 (P41161 whole entry): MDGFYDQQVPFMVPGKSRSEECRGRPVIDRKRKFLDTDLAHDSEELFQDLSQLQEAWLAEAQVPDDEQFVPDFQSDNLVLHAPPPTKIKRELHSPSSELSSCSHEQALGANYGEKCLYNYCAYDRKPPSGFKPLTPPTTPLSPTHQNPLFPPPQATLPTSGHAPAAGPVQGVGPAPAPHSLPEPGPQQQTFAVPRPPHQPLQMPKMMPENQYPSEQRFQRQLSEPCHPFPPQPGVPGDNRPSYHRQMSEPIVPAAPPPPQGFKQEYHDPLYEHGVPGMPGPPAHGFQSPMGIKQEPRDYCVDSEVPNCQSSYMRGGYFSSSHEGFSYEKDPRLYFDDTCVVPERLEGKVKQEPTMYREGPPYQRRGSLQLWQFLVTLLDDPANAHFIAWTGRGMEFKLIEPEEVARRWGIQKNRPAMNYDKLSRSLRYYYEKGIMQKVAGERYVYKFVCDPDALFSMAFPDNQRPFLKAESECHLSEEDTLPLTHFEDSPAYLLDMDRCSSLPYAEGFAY
Sequence of ELF4 (Q99607 whole entry): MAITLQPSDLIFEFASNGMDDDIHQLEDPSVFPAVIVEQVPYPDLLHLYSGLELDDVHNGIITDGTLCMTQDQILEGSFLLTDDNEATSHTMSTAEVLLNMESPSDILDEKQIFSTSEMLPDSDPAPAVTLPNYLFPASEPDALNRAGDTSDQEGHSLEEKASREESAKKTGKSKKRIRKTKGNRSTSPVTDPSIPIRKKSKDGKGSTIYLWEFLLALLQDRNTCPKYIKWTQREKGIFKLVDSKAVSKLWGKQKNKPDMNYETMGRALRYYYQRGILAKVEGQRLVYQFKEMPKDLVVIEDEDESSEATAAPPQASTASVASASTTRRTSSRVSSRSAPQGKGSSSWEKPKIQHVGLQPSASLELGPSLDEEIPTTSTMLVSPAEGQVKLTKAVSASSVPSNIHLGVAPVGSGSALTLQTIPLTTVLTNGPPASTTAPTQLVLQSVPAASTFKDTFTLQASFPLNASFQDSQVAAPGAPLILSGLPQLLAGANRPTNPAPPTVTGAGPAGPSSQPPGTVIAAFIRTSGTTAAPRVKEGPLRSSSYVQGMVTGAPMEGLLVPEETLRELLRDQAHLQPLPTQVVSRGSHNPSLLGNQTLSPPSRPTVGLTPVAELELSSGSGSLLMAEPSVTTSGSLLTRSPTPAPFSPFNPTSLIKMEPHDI
Sequence of ETV6 (P41212 whole entry): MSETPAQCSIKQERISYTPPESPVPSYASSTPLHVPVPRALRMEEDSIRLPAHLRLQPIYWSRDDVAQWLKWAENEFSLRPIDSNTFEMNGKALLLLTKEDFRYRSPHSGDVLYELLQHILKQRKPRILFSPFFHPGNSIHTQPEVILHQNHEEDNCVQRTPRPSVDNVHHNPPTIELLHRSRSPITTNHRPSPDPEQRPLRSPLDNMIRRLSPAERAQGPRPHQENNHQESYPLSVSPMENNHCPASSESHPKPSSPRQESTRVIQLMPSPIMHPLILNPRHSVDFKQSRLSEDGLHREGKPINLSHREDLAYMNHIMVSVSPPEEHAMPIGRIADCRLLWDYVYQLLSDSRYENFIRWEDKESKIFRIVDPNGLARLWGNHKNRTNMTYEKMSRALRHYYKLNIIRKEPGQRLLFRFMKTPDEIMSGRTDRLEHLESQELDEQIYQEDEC
Sequence of HSF1 (Q00613 whole entry): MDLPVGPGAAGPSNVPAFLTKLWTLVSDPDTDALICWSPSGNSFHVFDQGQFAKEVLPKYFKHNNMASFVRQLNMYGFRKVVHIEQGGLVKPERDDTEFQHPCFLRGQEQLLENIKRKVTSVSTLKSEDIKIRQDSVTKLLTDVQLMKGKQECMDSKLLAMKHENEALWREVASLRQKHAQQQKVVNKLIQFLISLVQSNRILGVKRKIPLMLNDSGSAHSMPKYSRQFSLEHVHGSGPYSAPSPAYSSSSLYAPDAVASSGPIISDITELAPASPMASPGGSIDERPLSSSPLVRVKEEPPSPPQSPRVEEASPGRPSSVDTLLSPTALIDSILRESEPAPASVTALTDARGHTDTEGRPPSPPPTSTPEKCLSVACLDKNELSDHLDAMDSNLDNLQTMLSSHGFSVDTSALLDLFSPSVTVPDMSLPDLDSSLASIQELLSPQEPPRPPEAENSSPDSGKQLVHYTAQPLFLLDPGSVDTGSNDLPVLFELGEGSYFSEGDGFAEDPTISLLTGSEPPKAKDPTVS

Sequence	binding signal (FEV)	binding signal (ETV5)	binding signal (HSF1)	binding signal (SPIC)	binding signal (ELF4)	binding signal (ELK4)	binding signal (ETV2)	binding signal (ELF3)	binding signal (CRX)	binding signal (ETV1)	binding signal (ERF)	binding signal (ETV3L)	binding signal (ETS2)	binding signal (SPDEF)	binding signal (ETV7)	binding signal (ELF5)	binding signal (ETV3)	binding signal (ETV6)
TCCACT	1.54 fold enrichment (6-mer frequency, TF over GST control)	1.49 fold enrichment (6-mer frequency, TF over GST control)	1.47 fold enrichment (6-mer frequency, TF over GST control)	1.4 fold enrichment (6-mer frequency, TF over GST control)	1.51 fold enrichment (6-mer frequency, TF over GST control)	1.49 fold enrichment (6-mer frequency, TF over GST control)	1.48 fold enrichment (6-mer frequency, TF over GST control)	1.25 fold enrichment (6-mer frequency, TF over GST control)	1.33 fold enrichment (6-mer frequency, TF over GST control)	1.41 fold enrichment (6-mer frequency, TF over GST control)	1.42 fold enrichment (6-mer frequency, TF over GST control)	1.49 fold enrichment (6-mer frequency, TF over GST control)	1.45 fold enrichment (6-mer frequency, TF over GST control)	1.37 fold enrichment (6-mer frequency, TF over GST control)	1.4 fold enrichment (6-mer frequency, TF over GST control)	1.42 fold enrichment (6-mer frequency, TF over GST control)	1.41 fold enrichment (6-mer frequency, TF over GST control)	1.39 fold enrichment (6-mer frequency, TF over GST control)
CATCGA	1.05 fold enrichment (6-mer frequency, TF over GST control)	1.17 fold enrichment (6-mer frequency, TF over GST control)	1.42 fold enrichment (6-mer frequency, TF over GST control)	1.06 fold enrichment (6-mer frequency, TF over GST control)	1.12 fold enrichment (6-mer frequency, TF over GST control)	1.06 fold enrichment (6-mer frequency, TF over GST control)	1.16 fold enrichment (6-mer frequency, TF over GST control)	1.04 fold enrichment (6-mer frequency, TF over GST control)	1.05 fold enrichment (6-mer frequency, TF over GST control)	1.05 fold enrichment (6-mer frequency, TF over GST control)	1.16 fold enrichment (6-mer frequency, TF over GST control)	1.21 fold enrichment (6-mer frequency, TF over GST control)	1.15 fold enrichment (6-mer frequency, TF over GST control)	1.04 fold enrichment (6-mer frequency, TF over GST control)	1.13 fold enrichment (6-mer frequency, TF over GST control)	1.05 fold enrichment (6-mer frequency, TF over GST control)	1.08 fold enrichment (6-mer frequency, TF over GST control)	1.01 fold enrichment (6-mer frequency, TF over GST control)
